Results published in the supplement of paper PMC12282887.
± gives the standard deviation of the averaged measurements.

Tests used:
Assay in all cases: promoter activity interaction Z-score (Lux/OD deviation from empty-vector control); higher = stronger promoter induction by the compound
[1] = tested on: E. coli BW25113 acrABp lux reporter
Procedure, shortened: (§1)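 E. coli BW25113, as wild type or one of three single-gene deletion strains, carried low-copy luxCDABE promoter reporters and grew in 40 µl LB Lennox in 384-well plates at 37°C, with OD600 and luminescence read every 30 min for 12 h. Each compound was run at four 1:2 dilutions in biological duplicates, integration spanned 0–8 h for wild type and 1–9 h for deletion strains, and wells under 10% of the median growth value were dropped. The score is the Z-transformed residual of growth-normalised luminescence fitted against a control.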

[2] = tested on: E. coli BW25113 micFp lux reporter
Procedure, shortened: as §1

[3] = tested on: E. coli BW25113 ompFp lux reporter
Procedure, shortened: as §1

[4] = tested on: E. coli BW25113 robp lux reporter
Procedure, shortened: as §1

[5] = tested on: E. coli BW25113 soxSp lux reporter
Procedure, shortened: as §1

[6] = tested on: E. coli BW25113 tolCp lux reporter
Procedure, shortened: as §1

[7] = 20 µg/ml, genetic background: wild type
[8] = 20 µg/ml, genetic background: ΔmarA
[9] = 20 µg/ml, genetic background: Δrob
[10] = 20 µg/ml, genetic background: ΔsoxS
[11] = 39.9 µg/ml, genetic background: wild type
[12] = 39.9 µg/ml, genetic background: ΔmarA
[13] = 39.9 µg/ml, genetic background: Δrob
[14] = 39.9 µg/ml, genetic background: ΔsoxS
[15] = 79.8 µg/ml, genetic background: wild type
[16] = 79.8 µg/ml, genetic background: ΔmarA
[17] = 79.8 µg/ml, genetic background: Δrob
[18] = 79.8 µg/ml, genetic background: ΔsoxS
[19] = 159.6 µg/ml, genetic background: wild type
[20] = 159.6 µg/ml, genetic background: ΔmarA
[21] = 159.6 µg/ml, genetic background: Δrob
[22] = 159.6 µg/ml, genetic background: ΔsoxS

NC[C@H](O)c1ccc(O)c(O)c1 [Noradrenalin]
promoter activity interaction Z-score [1, 7]: 0.191 ± 0.043 | promoter activity interaction Z-score [1, 8]: 0.362 ± 0.59 | promoter activity interaction Z-score [1, 9]: 0.47 ± 0.3 | promoter activity interaction Z-score [1, 10]: 0.122 ± 0.4 | promoter activity interaction Z-score [1, 11]: 0.0636 ± 0.28 | promoter activity interaction Z-score [1, 12]: 0.359 ± 0.28 | promoter activity interaction Z-score [1, 13]: 0.344 ± 0.66 | promoter activity interaction Z-score [1, 14]: 0.23 ± 0.37 | promoter activity interaction Z-score [1, 15]: 0.335 ± 0.023 | promoter activity interaction Z-score [1, 16]: -0.978 ± 0.27 | promoter activity interaction Z-score [1, 17]: 0.541 ± 0.3 | promoter activity interaction Z-score [1, 18]: 0.0112 ± 0.031 | promoter activity interaction Z-score [1, 19]: 0.208 ± 0.26 | promoter activity interaction Z-score [1, 20]: 0.422 ± 0.39 | promoter activity interaction Z-score [1, 21]: 0.664 ± 0.6 | promoter activity interaction Z-score [1, 22]: 0.626 ± 0.16 | promoter activity interaction Z-score [2, 7]: -0.0178 ± 0.045 | promoter activity interaction Z-score [2, 8]: 0.0504 ± 0.056 | promoter activity interaction Z-score [2, 9]: -0.0409 ± 0.027 | promoter activity interaction Z-score [2, 10]: 0.0398 ± 0.17 | promoter activity interaction Z-score [2, 11]: -0.101 ± 0.2 | promoter activity interaction Z-score [2, 12]: -0.00878 ± 0.065 | promoter activity interaction Z-score [2, 13]: -0.0156 ± 0.16 | promoter activity interaction Z-score [2, 14]: -0.114 ± 0.0037 | promoter activity interaction Z-score [2, 15]: 0.00145 ± 0.18 | promoter activity interaction Z-score [2, 16]: -0.0653 ± 0.027 | promoter activity interaction Z-score [2, 17]: -0.14 ± 0.2 | promoter activity interaction Z-score [2, 18]: 0.0484 ± 0.0015 | promoter activity interaction Z-score [2, 19]: -0.129 ± 0.14 | promoter activity interaction Z-score [2, 20]: -0.17 ± 0.03 | promoter activity interaction Z-score [2, 21]: -0.105 ± 0.047 | promoter activity interaction Z-score [2, 22]: -0.0781 ± 0.094 | promoter activity interaction Z-score [3, 7]: 0.507 ± 0.061 | promoter activity interaction Z-score [3, 8]: 0.708 ± 0.42 | promoter activity interaction Z-score [3, 9]: 0.59 ± 0.074 | promoter activity interaction Z-score [3, 10]: 0.138 ± 0.1 | promoter activity interaction Z-score [3, 11]: 0.854 ± 0.025 | promoter activity interaction Z-score [3, 12]: 0.48 ± 0.12 | promoter activity interaction Z-score [3, 13]: 0.602 ± 0.42 | promoter activity interaction Z-score [3, 14]: 0.403 ± 0.22 | promoter activity interaction Z-score [3, 15]: 0.895 ± 0.33 | promoter activity interaction Z-score [3, 16]: 0.0373 ± 0.12 | promoter activity interaction Z-score [3, 17]: 0.307 ± 0.14 | promoter activity interaction Z-score [3, 18]: 0.13 ± 0.09 | promoter activity interaction Z-score [3, 19]: 1.01 ± 0.25 | promoter activity interaction Z-score [3, 20]: 0.851 ± 0.14 | promoter activity interaction Z-score [3, 21]: 0.476 ± 1.1 | promoter activity interaction Z-score [3, 22]: 1.13 ± 0.2 | promoter activity interaction Z-score [4, 7]: 0.547 ± 0.64 | promoter activity interaction Z-score [4, 8]: 0.384 ± 0.1 | promoter activity interaction Z-score [4, 9]: 0.384 ± 0.47 | promoter activity interaction Z-score [4, 10]: 1.12 ± 0.86 | promoter activity interaction Z-score [4, 11]: 0.762 ± 0.056 | promoter activity interaction Z-score [4, 12]: 1.14 ± 0.33 | promoter activity interaction Z-score [4, 13]: 0.129 ± 0.011 | promoter activity interaction Z-score [4, 14]: 0.395 ± 0.56 | promoter activity interaction Z-score [4, 15]: 0.33 ± 0.14 | promoter activity interaction Z-score [4, 16]: -0.159 ± 0.14 | promoter activity interaction Z-score [4, 17]: -0.0403 ± 0.17 | promoter activity interaction Z-score [4, 18]: 0.042 ± 0.74 | promoter activity interaction Z-score [4, 19]: 0.223 ± 0.48 | promoter activity interaction Z-score [4, 20]: -0.276 ± 0.24 | promoter activity interaction Z-score [4, 21]: -0.36 ± 0.58 | promoter activity interaction Z-score [4, 22]: -0.182 ± 0.36 | promoter activity interaction Z-score [5, 7]: -0.0849 ± 0.038 | promoter activity interaction Z-score [5, 8]: -0.0801 ± 0.073 | promoter activity interaction Z-score [5, 9]: -0.113 ± 0.058 | promoter activity interaction Z-score [5, 10]: 0.0191 ± 0.33 | promoter activity interaction Z-score [5, 11]: 0.0167 ± 0.12 | promoter activity interaction Z-score [5, 12]: -0.0796 ± 0.033 | promoter activity interaction Z-score [5, 13]: -0.0193 ± 0.2 | promoter activity interaction Z-score [5, 14]: 0.0258 ± 0.27 | promoter activity interaction Z-score [5, 15]: -0.0633 ± 0.035 | promoter activity interaction Z-score [5, 16]: -0.258 ± 0.028 | promoter activity interaction Z-score [5, 17]: -0.159 ± 0.19 | promoter activity interaction Z-score [5, 18]: -0.00763 ± 0.11 | promoter activity interaction Z-score [5, 19]: -0.154 ± 0.0074 | promoter activity interaction Z-score [5, 20]: -0.357 ± 0.097 | promoter activity interaction Z-score [5, 21]: -0.388 ± 0.16 | promoter activity interaction Z-score [5, 22]: -0.0342 ± 0.11 | promoter activity interaction Z-score [6, 7]: 0.0786 ± 0.23 | promoter activity interaction Z-score [6, 8]: 0.206 ± 1.2 | promoter activity interaction Z-score [6, 9]: -0.339 ± 0.25 | promoter activity interaction Z-score [6, 10]: -0.485 ± 0.31 | promoter activity interaction Z-score [6, 11]: -0.478 ± 0.28 | promoter activity interaction Z-score [6, 12]: 0.198 ± 0.13 | promoter activity interaction Z-score [6, 13]: -0.000984 ± 1.4 | promoter activity interaction Z-score [6, 14]: -0.431 ± 0.54 | promoter activity interaction Z-score [6, 15]: 0.0142 ± 0.56 | promoter activity interaction Z-score [6, 16]: -0.267 ± 0.49 | promoter activity interaction Z-score [6, 17]: 0.254 ± 0.35 | promoter activity interaction Z-score [6, 18]: -0.273 ± 0.31 | promoter activity interaction Z-score [6, 19]: -0.957 ± 1.4 | promoter activity interaction Z-score [6, 20]: -0.659 ± 0.07 | promoter activity interaction Z-score [6, 21]: -0.565 ± 0.4 | promoter activity interaction Z-score [6, 22]: -0.633 ± 0.011
